The record followed here is the supplement of paper PMC8975748.

Molecules are shown by their SMILES. Structures can show the parent of a compound that is named as a salt.

For this test, the system named is Saccharomyces cerevisiae BY4741 SeMeCo community. The test can be described thus: z-score of subpopulation abundance vs DMSO median, subpopulation auxotrophic for L; higher = larger share of this subpopulation than in DMSO controls. The note with it: 10 µM; 24 h; SM minimal medium; subpopulation (auxotrophy): L. As to the method: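 Fluorescent four-plasmid SeMeCo (self-establishing metabolically cooperating S. cerevisiae BY4741 community; plasmids pH-mRuby2, pL-mWasabi, pU-eCFP, pM-TagRFP657) was grown 24 h in minimal SM medium with each Selleck FDA-approved drug at 10 µM in 384-well plates. Cells were fixed and imaged by high-content confocal microscopy. For each auxotrophic subpopulation (and the prototroph), a z-score gives the deviation from the DMSO vehicle-control population median.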
Turning to `Cc1cc(O)ccc1Cl` [Chlorocresol], the “z-score of subpopulation abundance” value was -0.62.

With `COC(=O)C1=CCCN(C)C1` [Arecoline HBr], the “z-score of subpopulation abundance” value is 0.3.

With `C=CC[C@]1(O)CC[C@H]2[C@@H]3CCC4=CC(=O)CCC4=C3C=C[C@@]21C` [Altrenogest], the “z-score of subpopulation abundance” value worked out at 0.59.

As for `CN1C(=O)COc2c(C(=O)NC3CN4CCC3CC4)cc(Cl)cc21` (centres undefined) [Azasetron HCl], the “z-score of subpopulation abundance” value was determined as 0.07.

Consider `CCN1CC2(OC(=O)c3ccccc3NC(C)=O)CCC(OC)C34C1C(CC23)C1(O)CC(OC)C2CC4C1(O)C2OC` (centres undefined) [Lappaconitine], for which the “z-score of subpopulation abundance” value was determined as 0.34.

For the molecule `C=C(C)[C@H]1Cc2c(ccc3c2O[C@@H]2COc4cc(OC)c(OC)cc4[C@@H]2C3=O)O1` [Rotenone (Barbasco)], the “z-score of subpopulation abundance” value was 0.46.

For the molecule `CN[C@@H]1[C@@H](O)[C@@H](O[C@@H]2[C@@H](O)[C@H](O[C@H]3O[C@H]([C@@H](C)O)[C@@H](O)[C@H](O)[C@H]3N)[C@@H](N)C[C@H]2N)OC[C@]1(C)O` [Geneticin (G418 Sulfate)], the “z-score of subpopulation abundance” value was determined as 0.54.

Consider `Cn1cc(C2=C(c3cn(C4CCN(Cc5ccccn5)CC4)c4ccccc34)C(=O)NC2=O)c2ccccc21`, for which the “z-score of subpopulation abundance” value was -1.15.

For `COc1ccc2c3c([nH]c2c1)C(C)=NCC3` [Harmaline], the “z-score of subpopulation abundance” value was determined as 2.48.

For `C#C[C@]1(O)C=C[C@H]2[C@@H]3CCC4=CC(=O)CC[C@@H]4[C@H]3CC[C@@]21CC` [Gestodene], the “z-score of subpopulation abundance” value is 0.46.

In the case of `COc1ccc(C=O)cc1` [p-Anisaldehyde], the “z-score of subpopulation abundance” value is -0.63.

Consider `CCCN1C[C@H](CSC)C[C@@H]2c3cccc4[nH]cc(c34)C[C@H]21` [Pergolide Mesylate], for which the “z-score of subpopulation abundance” value is 0.12.

Consider `CCN(C)C(=O)Oc1cccc([C@H](C)N(C)C)c1` [Rivastigmine], for which the “z-score of subpopulation abundance” value was -0.94.

As to `O=c1cccc2n1C[C@@H]1CNC[C@H]2C1` [Cytisine], the “z-score of subpopulation abundance” value is 0.2.

Consider `Cc1cc(C(C#N)c2ccc(Cl)cc2)c(Cl)cc1NC(=O)c1cc(I)cc(I)c1O` (centres undefined) [Closantel], for which the “z-score of subpopulation abundance” value is 1.28.

Consider `N#Cc1nn(-c2c(Cl)cc(C(F)(F)F)cc2Cl)c(N)c1[S+]([O-])C(F)(F)F` (centres undefined) [Fipronil], for which the “z-score of subpopulation abundance” value is -0.6.

As for `C[CH2][Hg][S]c1ccccc1C(=O)[O-].[Na+]` [Thimerosal], the “z-score of subpopulation abundance” value is -2.54.

`CC[C@H]1CN2CC[C@]3(C(=O)Nc4ccccc43)[C@@H]2C[C@@H]1/C(=C\OC)C(=O)OC` [Rhynchophylline]: the “z-score of subpopulation abundance” value was -0.82.

Regarding `COc1cc2c(cc1OC)C1CC(=O)C(CC(C)C)CN1CC2` (centres undefined) [Tetrabenazine (Xenazine)], the “z-score of subpopulation abundance” value was 1.69.

In the case of `CN(C)C(=O)Oc1ccc[n+](C)c1` [Pyridostigmine Bromide], the “z-score of subpopulation abundance” value is 0.3.

`CN1[C@@H]2CC[C@H]1C[C@@H](OC(=O)C(CO)c1ccccc1)C2` (some centres undefined) [Atropine sulfate monohydrate]: the “z-score of subpopulation abundance” value is -0.2.

`C=C[C@H]1CN2CC[C@H]1C[C@H]2[C@H](O)c1ccnc2ccccc12` [Cinchonidine]: the “z-score of subpopulation abundance” value stood at 0.13.

Regarding `CC(=O)OCC1=C(C(=O)O)N2C(=O)C(N)C2SC1` (centres undefined) [7-Aminocephalosporanic acid], the “z-score of subpopulation abundance” value is 0.13.

Consider `Nc1nc(N)nc(NC2CC2)n1` [Cyromazine], for which the “z-score of subpopulation abundance” value is 0.49.

Take `C[C@H]1O[C@H](O[C@H]2[C@H](O)[C@@H](O)[C@@H](O)[C@H](O)[C@@H]2O)[C@@H](N)C[C@@H]1NC(=N)C(=O)O` [Kasugamycin hydrochloride]: the “z-score of subpopulation abundance” value amounted to 0.8.

With `C[N+]1(C)[C@@H]2C[C@@H](OC(=O)[C@H](CO)c3ccccc3)C[C@H]1[C@@H]1O[C@@H]12` [Methscopolamine], the “z-score of subpopulation abundance” value was 0.57.

For `Nc1ccncc1` [4-Aminopyridine], the “z-score of subpopulation abundance” value was 0.44.

In the case of `CN(C)[C@@H]1C(=O)C(C(N)=O)=C(O)[C@@]2(O)C(=O)C3=C(O)c4c(O)cccc4[C@@](C)(O)[C@H]3[C@H](O)[C@@H]12` [Oxytetracycline (Terramycin)], the “z-score of subpopulation abundance” value was found to be 0.2.

With `O=[N+]([O-])C(Br)(CO)CO` [Bronopol], the “z-score of subpopulation abundance” value was -0.82.

Consider `CC[C@H]1[C@@H]2C[C@H]3[C@@H]4N(C)c5ccccc5[C@]45C[C@@H]([C@@H]2[C@H]5O)N3[C@@H]1O` [Ajmaline], for which the “z-score of subpopulation abundance” value is -0.67.

Turning to `CC(C)N(CCC(C(N)=O)(c1ccccc1)c1ccccn1)C(C)C` (centres undefined) [Disopyramide], the “z-score of subpopulation abundance” value came out at 2.35.

Take `CC(C)(O)C(Cl)(Cl)Cl` [Chlorobutanol]: the “z-score of subpopulation abundance” value amounted to 0.36.

Regarding `O=c1[nH]c2ccccc2n1CCCN1CCC(n2c(=O)[nH]c3cc(Cl)ccc32)CC1` [Domperidone], the “z-score of subpopulation abundance” value came out at 0.55.

For `O=C(O[C@H]1C[C@H]2CC[C@@H](C1)[N+]21CCCC1)C(O)(c1ccccc1)c1ccccc1` [Trospium chloride], the “z-score of subpopulation abundance” value was -0.17.
